Experimental data as given in the supplement of paper PMC8728848.
This is one part of a sample in which the strongest signals are shown more often than they occur.

What was measured:
Test in all cases: glycan array binding signal (z-score within array); higher = stronger binding
Conditions in all cases: glycan notation: IUPAC condensed, linker removed
[1] = molecular target: Fuc(a1-2)Gal(b1-4)GlcNAc(b1-2)Man(a1-3)[Fuc(a1-2)Gal(b1-4)GlcNAc(b1-2)Man(a1-6)]Man(b1-4)GlcNAc(b1-4)GlcNAc
How it was run: (§1)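 Negative Z-scores can be read as non-binding. The Z-score is calculated within each array and then averaged across arrays of one protein sequence at different concentrations or buffers and across linkers. Arrays, 3228 in all, were curated from the Consortium for Functional Glycomics database and kept only where the protein sequence was available.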

[2] = molecular target: Fuc(a1-2)Gal6S(b1-4)Glc6S
How it was run: as §1

[3] = molecular target: Fuc(a1-2)Gal6S(b1-4)GlcNAc
How it was run: as §1

[4] = molecular target: Fuc(a1-2)[GalNAc(a1-3)]Gal(b1-4)Glc
How it was run: as §1

[5] = molecular target: Fuc(a1-3)[Gal(b1-4)]GlcNAc6S
How it was run: as §1

[6] = molecular target: Gal(a1-3)[Gal(a1-4)]Gal(b1-4)GlcNAc
How it was run: as §1

Gal(a1-4)GlcNAc = molecular target: Gal(a1-4)GlcNAc
How it was run: as §1

[7] = molecular target: Gal(b1-3)GalNAc(a1-3)[Fuc(a1-2)]Gal(b1-4)GlcNAc
How it was run: as §1

[8] = molecular target: Gal(b1-3)GlcNAc(b1-2)Man(a1-3)[Gal(b1-3)GlcNAc(b1-2)Man(a1-6)]Man(b1-4)GlcNAc(b1-4)GlcNAc
How it was run: as §1

Gal(b1-4)GlcNAc = molecular target: Gal(b1-4)GlcNAc
How it was run: as §1

Gal3S(b1-3)GlcNAc = molecular target: Gal3S(b1-3)GlcNAc
How it was run: as §1

Gal3S4S(b1-4)GlcNAc = molecular target: Gal3S4S(b1-4)GlcNAc
How it was run: as §1

GalNAc(b1-3)Gal = molecular target: GalNAc(b1-3)Gal
How it was run: as §1

[9] = molecular target: GlcNAc(a1-4)Gal(b1-4)GalNAc
How it was run: as §1

[10] = molecular target: GlcNAc(b1-4)[GlcNAc(b1-6)]GalNAc
How it was run: as §1

[11] = molecular target: GlcNAc(b1-6)Gal(b1-4)GlcNAc
How it was run: as §1

GlcNAc3Prop(b1-4)GlcNAc = molecular target: GlcNAc3Prop(b1-4)GlcNAc
How it was run: as §1

[12] = molecular target: GlcNAc6S(b1-3)Gal(b1-4)GlcNAc
How it was run: as §1

Kdn(a2-6)Gal(b1-4)GlcNAc = molecular target: Kdn(a2-6)Gal(b1-4)GlcNAc
How it was run: as §1

[13] = molecular target: Neu5Ac(a2-3)Gal(b1-3)[Fuc(a1-4)]GlcNAc
How it was run: as §1

[14] = molecular target: Neu5Ac(a2-3)Gal(b1-4)GlcNAc(b1-2)Man(a1-3)[Neu5Ac(a2-6)Gal(b1-4)GlcNAc(b1-2)Man(a1-6)]Man(b1-4)GlcNAc(b1-4)GlcNAc
How it was run: as §1

[15] = molecular target: Neu5Ac(a2-3)Gal(b1-4)GlcNAc(b1-3)GalNAc
How it was run: as §1

[16] = molecular target: Neu5Ac(a2-3)Gal(b1-4)[Fuc(a1-3)]GlcNAc(b1-6)[Neu5Ac(a2-3)Gal(b1-3)]GalNAc
How it was run: as §1

[17] = molecular target: Neu5Ac(a2-3)[GalNAc(b1-4)]Gal(b1-4)GlcNAc
How it was run: as §1

[18] = molecular target: Neu5Ac(a2-6)Gal(b1-4)GlcNAc(b1-2)Man(a1-3)[GlcNAc(b1-2)Man(a1-6)]Man(b1-4)GlcNAc(b1-4)GlcNAc
How it was run: as §1

[19] = molecular target: Neu5Ac(a2-6)Gal(b1-4)GlcNAc(b1-2)Man(a1-6)[Man(a1-3)]Man(b1-4)GlcNAc(b1-4)GlcNAc
How it was run: as §1

[20] = molecular target: Neu5Ac(a2-8)Neu5Ac(a2-8)Neu5Ac
How it was run: as §1

B1: 4F2hc (Homo sapiens), P08195 (protein)
chain: WWHTGALYRIGDLQAFQGHGAGNLAGLKGRLDYLSSLKVKGLVLGPIHKNQKDDVAQTDLLQIDPNFGSKEDFDSLLQSAKKKSIRVILDLTPNYRGENSWFSTQVDTVATKVKDALEFWLQAGVDGFQVRDIENLKDASSFLAEWQNITKGFSEDRLLIAGTNSSDLQQILSLLESNKDLLLTSSYLSDSGSTGEHTKSLVTQYLNATGNRWCSWSLSQARLLTSFLPAQLLRLYQLMLFTLPGTPVFSYGDEIGLDAAALPGQPMEAPVMLWDESSFPDIPGAVSANMTVKGQSEDPGSLLSLFRRLSDQRSKERSLLHGDFHAFSAGPGLFSYIRHWDQNERFLVVLNFGDVGLSAGLQASDLPASASLPAKADLLLSTQPGREEGSPLELERLKLEPHEGLLLRFPYAA
B1 was tested, and the “glycan array binding signal (z-score)” value [1] was -0.399, the “glycan array binding signal (z-score)” value [2] was -0.953 and the “glycan array binding signal (z-score)” value [3] was -1.01. The “glycan array binding signal (z-score)” value [4] was 6.38, the “glycan array binding signal (z-score)” value [5] was 2.68 and the “glycan array binding signal (z-score)” value [6] was -0.32. For the same binder, the “glycan array binding signal (z-score)” value (Gal(a1-4)GlcNAc) was -0.668, the “glycan array binding signal (z-score)” value [7] was -0.507 and the “glycan array binding signal (z-score)” value [8] was 3.66. For the same binder, the “glycan array binding signal (z-score)” value (Gal(b1-4)GlcNAc) was -0.318, the “glycan array binding signal (z-score)” value (Gal3S(b1-3)GlcNAc) was 0.65 and the “glycan array binding signal (z-score)” value (Gal3S4S(b1-4)GlcNAc) was 3.95. For the same binder, the “glycan array binding signal (z-score)” value (GalNAc(b1-3)Gal) was -0.631, the “glycan array binding signal (z-score)” value [9] was -1.21 and the “glycan array binding signal (z-score)” value [10] was 0.848. The “glycan array binding signal (z-score)” value [11] was 0.103, the “glycan array binding signal (z-score)” value (GlcNAc3Prop(b1-4)GlcNAc) was 0.691 and the “glycan array binding signal (z-score)” value [12] was -1.04. For the same binder, the “glycan array binding signal (z-score)” value (Kdn(a2-6)Gal(b1-4)GlcNAc) was 0.863, the “glycan array binding signal (z-score)” value [13] was 1.08 and the “glycan array binding signal (z-score)” value [14] was -0.878. For the same binder, the “glycan array binding signal (z-score)” value [15] was -0.993, the “glycan array binding signal (z-score)” value [16] was 3.35 and the “glycan array binding signal (z-score)” value [17] was -0.5. The “glycan array binding signal (z-score)” value [18] was -0.141, the “glycan array binding signal (z-score)” value [19] was 5.26 and the “glycan array binding signal (z-score)” value [20] was -0.566.
